IL1B secr inh = inhibitors of inflammasome signaling (IL-1 beta secretion) | AID 743279 | activity change, % at 57.5 µM | THP-1 LPS/ATP IL-1B secretion, AlphaLISA, 16 h; stronger effect = lower value | actives 4.7% (n = 360,000); in the data active means activity change below about -50%; inconclusive means mostly about -30% to -49%
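Secreted IL-1B measured by AlphaLISA bead assay after 16 h compound exposure of THP-1 cells; compounds (final up to 57.5 uM) added 1 h before LPS (250 ng/mL) and ATP (1.25 mM) stimulation; lower signal means less secretion.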
Gal4-VP16 FLuc = Gal4-VP16 reporter inhibition counter-screen; Potency, µM (highest dose often 53.6 µM), for inactives: at the top dose activity, negative = inhibition, hits mostly inhibitors; actives 3.5% (n = 310,000); Drosophila S2 Gal4-VP16 UAS-luciferase, luminescence, 20 h;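 further: Gal4-VP16 expression switched on by copper sulfate through the metallothionein promoter; potency means the concentration at half of the fitted maximal effect; nearly all actives have a fitted effect of over 50% in size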
DT40 TDP1 CPT = DT40-hTDP1 cell growth loss with CPT. Potency, µM (highest dose often 46.2 µM), for the others: top-dose activity change, negative = growth inhibition, hits mostly inhibitors. AID 686979. chicken DT40 Tdp1-/-;hTDP1 cells + 20 nM CPT, ATP luminescence, 48 h. actives 12% (n = 420,000); further: potency means the concentration at half of the fitted maximal effect; nearly all actives have a fitted effect of over 55% in size
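Cell growth measured by CellTiter-Glo luminescence after a minimum 48 h, 37 C compound exposure with 20 nM CPT in Tdp1-knockout DT40 cells stably expressing hTDP1, seeded 400/well; qHTS titration format.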
DT40 TDP1 no CPT = qHTS for Inhibitors of human tyrosyl-DNA phosphodiesterase 1 (TDP1): qHTS in cells in absence of CPT. AID 686978, 2013. DT40 Tdp1-/- hTDP1 cells, no CPT, ATP luminescence, 48 h. actives 15% (n = 420,000). Potency, µM (titrated, usually from 46.2 µM), for the others: at the top dose activity change, negative = growth inhibition, actives largely listed as inhibitors; further: potency means the concentration at half of the fitted maximal effect; nearly all actives have a fitted effect of over 55% in size
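Seeded 400 DT40-hTDP1 cells/well (vehicle DMSO, no 20 nM CPT); pinned compounds; ≥48 hr at 37 °C; CellTiter-Glo luminescence as viability measure.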
ELG1 repair inh = blocks ELG1-dependent DNA repair in HEK293T cells; Potency, µM (highest dose often 46.1 µM), for inactives: at the highest dose activity change, negative = inhibition, hits mostly inhibitors; actives 2.3% (n = 330,000); AID 504467; HEK293T ELG1-luciferase reporter, luminescence, 16 h; DNA damage induced by 5-fluorouridine; further: potency means the concentration at half of the fitted maximal effect; nearly all actives have a fitted effect of over 55% in size
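Reporter activity after DNA damage by 5-fluorouridine is monitored. Compound-treated cells incubate 16 hr at 37 °C, then ONE-Glo is added for 30 min before luminescence reading.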
RORg inh = inhibitors of mouse ROR gamma transcriptional activity; P51450; Drosophila S2 Gal4-RORgamma UAS-luciferase reporter, 20 h; Potency, µM (top dose mostly 53.6 µM), inactives show at the highest dose activity change, negative = inhibition, usual class: inhibitors; actives 5.4% (n = 310,000); AID 2551; further: potency means the concentration at half of the fitted maximal effect; nearly all actives have a fitted effect of over 60% in size
Target sequence (P51450 whole entry, looked up, the tested form may be a part): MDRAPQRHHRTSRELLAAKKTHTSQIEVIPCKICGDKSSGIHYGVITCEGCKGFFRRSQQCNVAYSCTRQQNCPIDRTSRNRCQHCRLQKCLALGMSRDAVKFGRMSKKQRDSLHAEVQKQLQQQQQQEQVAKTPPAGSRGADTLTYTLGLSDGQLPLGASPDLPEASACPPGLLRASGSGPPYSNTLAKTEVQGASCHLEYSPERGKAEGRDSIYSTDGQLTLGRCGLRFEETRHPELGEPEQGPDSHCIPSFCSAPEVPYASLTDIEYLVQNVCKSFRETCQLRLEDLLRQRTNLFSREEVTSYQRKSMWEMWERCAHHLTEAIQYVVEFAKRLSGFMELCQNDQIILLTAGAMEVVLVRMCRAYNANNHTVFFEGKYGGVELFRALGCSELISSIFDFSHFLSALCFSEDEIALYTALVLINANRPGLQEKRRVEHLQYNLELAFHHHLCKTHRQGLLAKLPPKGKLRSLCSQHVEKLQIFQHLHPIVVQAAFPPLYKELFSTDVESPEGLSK
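Read-out: Photinus luciferase luminescence; inhibitors lower reporter signal. Insect Schneider cells with Gal4-ROR gamma fusion under metallothionein promoter, UAS reporter; 700 uM final copper sulfate induction, 20 hr, ambient temperature.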
Numbers without * were called inactive; [ ] = dose if it differs, or a comment. Compounds with a hit are over-represented: about 21% of the library has one in this group of screens. Unless noted, the call rests on the fitted dose curve; in most records, active means well fitted curve in the direction sought with a large enough effect; inconclusive means small, poorly fitted or top-dose-only effect, or another doubt; inactive means no such curve, though single readings can be large; an effect the other way counts as inactive or inconclusive. On the % scale 0 is the no-effect control and ±100 the full control effect.

What do the screens show for `Cc1cccc(NC(=O)CSc2ncc(-c3ccc(Br)cc3)[nH]2)c1`?
DT40 TDP1 CPT: 23µM*; DT40 TDP1 no CPT: inconclusive

What do the screens show for `COc1ccccc1NC(=S)NCc1ccc2c(c1)cc(C)n2C`?
IL1B secr inh: -8; Gal4-VP16 FLuc: inconclusive; DT40 TDP1 CPT: 16µM*; DT40 TDP1 no CPT: 23µM*; ELG1 repair inh: -6%; RORg inh: 5.6µM*

How did COc1ccc(C(=O)Nc2ccccc2C(=O)NCCN2CCOCC2)cc1 do in these assays?
IL1B secr inh: inconclusive; Gal4-VP16 FLuc: -3%; DT40 TDP1 CPT: -25%; DT40 TDP1 no CPT: -5%; ELG1 repair inh: 23%; RORg inh: -2%

What do the screens show for `CC(=O)c1c(C)[nH]c(C(=O)CSc2nnc(-c3ccccc3)n2Cc2ccc3c(c2)OCO3)c1C`?
IL1B secr inh: 18; Gal4-VP16 FLuc: -19%; DT40 TDP1 CPT: inconclusive; DT40 TDP1 no CPT: inconclusive; ELG1 repair inh: inconclusive; RORg inh: -25%

How did CC(C)(C)c1ccc(C(=O)N2CCC2(C)C(=O)NS(=O)(=O)c2ccc(C#N)cc2)cc1 (configuration not stated) do in these assays?
IL1B secr inh: 5; DT40 TDP1 CPT: -8%; DT40 TDP1 no CPT: 3%

Results for COc1ccccc1CNC(=O)CNC(=O)c1ccc(Br)o1 ?
IL1B secr inh: inactive; Gal4-VP16 FLuc: 0%; DT40 TDP1 CPT: -2%; DT40 TDP1 no CPT: inconclusive; ELG1 repair inh: 1%; RORg inh: 11%

What do the screens show for `COc1ccc(CCNC(=O)C2(c3cccs3)CCOCC2)cc1OC`?
DT40 TDP1 CPT: -15%; DT40 TDP1 no CPT: -5%

What do the screens show for `Clc1ccc(CN(CC2CCCO2)C(c2cccs2)c2nnnn2C2CCCC2)cc1` (configuration not stated)?
IL1B secr inh: -22; Gal4-VP16 FLuc: inconclusive; DT40 TDP1 CPT: 7.3µM*; DT40 TDP1 no CPT: 6.5µM*; ELG1 repair inh: 1%; RORg inh: inconclusive

Results for Cc1ccc(NC(=O)C(=O)NCCc2csc3nc(-c4ccccc4C)nn23)cc1Cl ?
DT40 TDP1 CPT: -6%; DT40 TDP1 no CPT: 9%

Results for Cc1cccc(C)c1NC(=O)/C(C#N)=C/c1cccs1 ?
IL1B secr inh: -10; Gal4-VP16 FLuc: -4%; DT40 TDP1 CPT: 12µM*; DT40 TDP1 no CPT: inconclusive; ELG1 repair inh: -12%; RORg inh: -7%

Results for Cc1cc(Nc2ccc(Cl)cc2)nc(N)n1 ?
IL1B secr inh: 22; Gal4-VP16 FLuc: -5%; DT40 TDP1 CPT: inconclusive; DT40 TDP1 no CPT: inconclusive; ELG1 repair inh: inconclusive; RORg inh: 11%

Results for C/C(=N\Nc1ccc2nncn2n1)c1ccccn1 ?
IL1B secr inh: 89; Gal4-VP16 FLuc: inconclusive; DT40 TDP1 CPT: 2.3µM*; DT40 TDP1 no CPT: 4.6µM*; ELG1 repair inh: 1.2µM*; RORg inh: 8.9µM*

Results for CC(=O)N1CCN(C(=O)c2ccc(Cl)c(S(=O)(=O)N3CC(C)OC(C)C3)c2)CC1 (configuration not stated) ?
IL1B secr inh: -1; DT40 TDP1 CPT: -1%; DT40 TDP1 no CPT: 9%; ELG1 repair inh: 13%

Results for CC1=[N+](C)c2ccc3ccccc3c2C1(C)C ?
IL1B secr inh: -15; Gal4-VP16 FLuc: 2.5µM*; DT40 TDP1 CPT: 2.6µM*; DT40 TDP1 no CPT: 2.3µM*; ELG1 repair inh: 7%; RORg inh: inconclusive

What do the screens show for `COc1ccc(CCn2c(N)c(C(=O)NCc3ccco3)c3nc4ccccc4nc32)cc1`?
IL1B secr inh: -86*; Gal4-VP16 FLuc: inconclusive; DT40 TDP1 CPT: 12µM*; DT40 TDP1 no CPT: 13µM*; ELG1 repair inh: 21µM*; RORg inh: inconclusive

Results for N#C/C(=C\c1c[nH]c2ccccc12)C(=O)Nc1ncc(Cc2ccc(Cl)cc2Cl)s1 ?
IL1B secr inh: -61*; Gal4-VP16 FLuc: 2.2µM*; DT40 TDP1 CPT: inconclusive; DT40 TDP1 no CPT: 16µM*; ELG1 repair inh: inconclusive; RORg inh: 1.4µM*

Results for CCOc1ccc(S(=O)(=O)NCCC(=O)NCCOc2ccccc2)cc1 ?
IL1B secr inh: -2; DT40 TDP1 CPT: 0%; DT40 TDP1 no CPT: -27%; ELG1 repair inh: -3%

Results for CN(C)c1ccc(-c2csc(C(O)c3ccc(F)c(F)c3)n2)cc1 (configuration not stated) ?
IL1B secr inh: -15; DT40 TDP1 CPT: 16µM*; DT40 TDP1 no CPT: 15µM*

What do the screens show for `O=C(NNC1=NCCC1)c1cccc(S(=O)(=O)N2CCCC2)c1`?
IL1B secr inh: 30; Gal4-VP16 FLuc: inconclusive; DT40 TDP1 CPT: -5%; DT40 TDP1 no CPT: -5%; ELG1 repair inh: 0%; RORg inh: 8.9µM*

Results for CC(C)=CC(=O)N1CCCC(N2CCN(c3ccc(F)cc3)CC2)C1 (configuration not stated) ?
IL1B secr inh: 0; Gal4-VP16 FLuc: -2%; DT40 TDP1 CPT: -1%; DT40 TDP1 no CPT: 1%; ELG1 repair inh: -8%; RORg inh: -34%[1.91 µM]

What do the screens show for `O=C(CN1CCN(Cc2ccccc2)CC1)Nc1ccccc1-c1ccccc1`?
IL1B secr inh: -22; Gal4-VP16 FLuc: -24%; DT40 TDP1 CPT: 26µM*; DT40 TDP1 no CPT: 29µM*; ELG1 repair inh: inconclusive; RORg inh: -32%

What do the screens show for `Cc1ccc(C(=O)NNC2=NCCC2)cc1`?
IL1B secr inh: 12; Gal4-VP16 FLuc: 18µM*; DT40 TDP1 CPT: -8%; DT40 TDP1 no CPT: -13%; ELG1 repair inh: -1%; RORg inh: 10µM*

Results for O=C(N/N=C/c1ccccc1)c1[nH]c2ccc(Br)cc2c1-c1ccccc1 ?
IL1B secr inh: 25; Gal4-VP16 FLuc: inconclusive; DT40 TDP1 CPT: 1.2µM*; DT40 TDP1 no CPT: 1.2µM*; ELG1 repair inh: 22%; RORg inh: inconclusive

Results for COc1ccc(CNC(=O)C(C)N(C)Cc2cccc(F)c2)cc1 (configuration not stated) ?
IL1B secr inh: -14; Gal4-VP16 FLuc: 2%; DT40 TDP1 CPT: inconclusive; DT40 TDP1 no CPT: -26%; ELG1 repair inh: -10%; RORg inh: 29%

What do the screens show for `Cc1ccc(CN(C)C(=O)CN2C(=O)NC3(CCCc4ccccc43)C2=O)c(C)c1` (configuration not stated)?
IL1B secr inh: -14; DT40 TDP1 CPT: inconclusive; DT40 TDP1 no CPT: 21µM*; ELG1 repair inh: -17%

Results for CCOC(=O)c1noc2nc(C)n(CC(=O)Nc3cccc(OC)c3)c(=O)c12 ?
DT40 TDP1 CPT: 2%; DT40 TDP1 no CPT: 4%
